Records with an inconclusive call do not appear. Active and inactive are the calls of the source.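 Rule for the calls: active = immobility above 50% at 10 µM after 1 hour; inconclusive = immobility from 15% to 50% at 1 hour; inactive = immobility below 15%.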

The first test can be described thus: Assay for General Anesthetic Phenotype in Xenopus Tadpoles. The note with it: startle-response immobility, 1 h, at 10 µM, stronger effect = higher value. The text has this: Anesthetic development has remained a largely empirical process. There are growing concerns about the cognitive effects of known general anesthetics and acceleration of the onset of neurodegenerative disease. The compounds' toxicity and multiple specific binding targets in the mammalian brain [4] has made them less attractive as drug leads. This assay was designed for the in vivo follow-up testing of compounds in tadpoles. References: [1] S.L. Bianchi, T. Tran, C. Liu, S. Lin, Y. Li, J.M. Keller, R.G. Eckenhoff, and M.F. Eckenhoff, Brain and behavior changes in 12-month-old Tg2576 and nontransgenic mice exposed to anesthetics. Neurobiol Aging 29 (2008) 1002-10. Z. Xie, Y. Dong, U. Maeda, R.D. Moir, W. Xia, D.J. Culley, G. Crosby, and R.E. Tanzi, The inhalation anesthetic isoflurane induces a vicious cycle of apoptosis and amyloid beta-protein accumulation. J Neurosci 27 (2007) 1247-54. P. Honegger, and J.M. Matthieu, Selective toxicity of the general anesthetic propofol for GABAergic neurons in rat brain cell cultures. J Neurosci Res 45 (1996) 631-6. M.F. Eckenhoff, K. Chan, and R.G. Eckenhoff, Multiple specific binding targets for inhaled anesthetics in the mammalian brain. J Pharmacol Exp Ther 300 (2002) 172-9. C.A. Butts, J. Xi, G. Brannigan, A.A. Saad, S.P. Venkatachalan, R.A. Pearce, M.L. Klein, R.G. Eckenhoff, and I.J. Dmochowski, Identification of a fluorescent general anesthetic, 1-aminoanthracene. Proc Natl Acad Sci U S A 106 (2009) 6501-6. W.A. Lea, J. Xi, A. Jadhav, L. Lu, C.P. Austin, A. Simeonov, and R.G. Eckenhoff, A high-throughput approach for identification of novel general anesthetics. PLoS One 4 (2009) e7150.
Pre-limb bud Xenopus tadpoles were obtained in large batches from Nasco, Inc. Batches of 10 tadpoles were placed in 20 mm Petri dishes with approximately 20 ml of pond water ("pond water" is approximately a 20-fold dilution of Ringers saline solution). Compounds were added to the pond water from DMSO stock to obtain 100, 10 and 1 microM concentrations. Tadpoles were then incubated with these solutions for 1 hour, and then scored for "anesthesia". Anesthesia in this case is lack of movement in response to a sharp tap on the Petri dish lid, i.e., a lack of startle response. This correlates well to the loss of righting reflex in rodents and the loss of consciousness in humans. The pond water is then changed, and the return of a startle response is monitored for 24 hours. Immobility at 24 hours is considered death.
On to `Cc1ccc(-c2ccc(=O)n(CC(=O)NCCc3ccccc3)n2)cc1`, for which the immobility was 90% (active).
Same read-out and setting: next, `C[S+](=O)([O-])c1ccc(-c2ccc(=O)n(CC(=O)NCCc3ccccc3)n2)cc1`: 5% (inactive); `N#Cc1ccc(-c2ccc(=O)n(CC(=O)NCCc3ccccc3)n2)cc1`: 0% (inactive).

Staying with this test, now noted: startle-response immobility, 1 h, measured here: 24 h immobility, toxicity/death, at 10 µM.
Compound `Cc1ccc(-c2ccc(=O)n(CC(=O)NCCc3ccccc3)n2)cc1` yielded an immobility of 0%.
As to `C[S+](=O)([O-])c1ccc(-c2ccc(=O)n(CC(=O)NCCc3ccccc3)n2)cc1`, the immobility is 5%.
Compound `N#Cc1ccc(-c2ccc(=O)n(CC(=O)NCCc3ccccc3)n2)cc1` had an immobility of 5%.

These data come from PubChem BioAssay AID624098 (National Center for Advancing Translational Sciences (NCATS), 2012).
